Yeast superoxide: yeast age-related superoxide inhibition as caloric restriction mimetic; 0.18% of 330,000 active; S. cerevisiae aged cells, superoxide DHE fluorescence; stronger effect = lower value; superoxide response (% of plate mean), % at 10 µM;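 active means superoxide response under a set limit, about three screen SD below normal, cut at about 65% in these data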;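 further: yeast aged for seven days with compound at 30 °C before DHE staining; 100% = average MFI of all compound-treated wells on the plate with controls excluded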
MCL1-BIM inh: inhibitors of human MCL1 binding to BIM-BH3 peptide. GST-MCL1 / FITC-Bim-BH3 fluorescence polarization. inhibition, % at 10.9 µM. 0.68% of 320,000 active. AID 2057;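 active means inhibition above the mean inhibition of all tested compounds plus 3 SD, set per campaign, cut at about 40% in these data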;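 further: 0% = DMSO wells and 100% = unlabeled Bim-BH3 peptide control; higher means more loss of mP so more displacement of Bim peptide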
GLD-1 RNA inh: GLD-1-TGE RNA interaction inhibition (C. elegans); Q17339; purified GLD-1 + fluorescein TGE RNA, fluorescence polarization; inhibition, % at 5.96 µM; 0.44% of 320,000 active; AID 2280;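 active means percent inhibition above a per-plate cutoff, the plate mean of test compounds plus 3 SD, cut at about 30% in these data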;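 further: 0% = DMSO wells with GLD-1 and probe and 100% = wells lacking GLD-1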
Target sequence (Q17339 whole entry, looked up): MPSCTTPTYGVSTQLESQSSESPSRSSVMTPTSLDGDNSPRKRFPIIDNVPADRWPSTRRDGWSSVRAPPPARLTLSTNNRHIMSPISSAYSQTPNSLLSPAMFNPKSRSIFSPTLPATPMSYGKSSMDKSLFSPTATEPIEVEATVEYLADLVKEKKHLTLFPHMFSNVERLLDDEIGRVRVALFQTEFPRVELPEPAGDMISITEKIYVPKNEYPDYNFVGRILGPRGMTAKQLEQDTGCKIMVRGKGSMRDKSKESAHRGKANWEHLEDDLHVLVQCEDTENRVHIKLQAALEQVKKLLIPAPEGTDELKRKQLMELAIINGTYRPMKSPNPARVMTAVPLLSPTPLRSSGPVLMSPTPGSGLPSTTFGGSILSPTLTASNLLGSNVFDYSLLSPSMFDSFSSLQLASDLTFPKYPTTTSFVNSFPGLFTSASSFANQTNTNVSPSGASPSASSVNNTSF
Bcl-xL primary: Bcl-xL (human) inhibition. Q07817. GST-Bcl-xL / FITC-Bim BH3 peptide fluorescence polarization. inhibition, % at 10.9 µM. 0.7% of 320,000 active. AID 2129;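 active means inhibition above the mean of all tested compounds plus 3 SD, cutoff set per campaign, cut at about 30% in these data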;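 further: 0% = DMSO wells and 100% = unlabeled Bim-BH3 peptide competitor; inhibitors lower millipolarization by displacing the labeled peptide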
MEX-5 binding: C. elegans MEX-5 TCR-2 RNA binding activity; Q9XUB2; 0.38% of 300,000 active; AID 1832; MEX-5/FITC-TCR2 RNA binding, fluorescence polarization; stronger effect = lower value; activity score (negative = inhibition of binding), % at 10 µM;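 active means inhibition past about -25% in most replicates, and total fluorescence under double the plate's negative control median, limit read from the data; inconclusive means replicates evenly split on the limit, or fluorescence at least double controls; inactive means too little inhibition in most replicates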;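 further: 0% = DMSO and -100% = 5 µM competing unlabeled TCR2 RNA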
LANA-H2B inh: blocks KSHV LANA binding to histone H2A/H2B; Q9QR71; cell-free LANA-H2A/H2B peptide, fluorescence polarization; 0.6% of 320,000 active; AID 2629; inhibition, % (no concentration beside the values); in the data active means inhibition mostly above about 10%, no sharp cut-off; inactive means mostly below about 6.7%
GLD1 RNA confirm: confirmation of C. elegans GLD-1 TGE RNA binding inhibitors | 10% of 550 active | inhibition, % at 5.96 µM | shares compounds with GLD-1 RNA inh | GLD-1/FL-TGE RNA fluorescence polarization, biochemical;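 active means average inhibition across triplicates above the hit cutoff set in the primary screen, cut at about 32% in these data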;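 further: 0% = GLD-1 with RNA probe and DMSO and 100% = wells lacking GLD-1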
Numbers without * were called inactive. Rows were chosen to be rich in hits. Some 1.9% of all compounds tested hit in one or more screens of this group.

`COc1ccc(/C=C2\N=C(C(C)(C)C)OC2=O)c(OC)c1` gave Yeast superoxide 83, MCL1-BIM inh 4, GLD-1 RNA inh -5, Bcl-xL primary -2, MEX-5 binding -7 and LANA-H2B inh 5.
For CCN(Cc1ccncc1)C(=S)Nc1c(C)cccc1C the results were Yeast superoxide 101, MCL1-BIM inh 47*, GLD-1 RNA inh 37*, Bcl-xL primary 44*, MEX-5 binding -1, LANA-H2B inh 1 and GLD1 RNA confirm 4.
`CCOc1ccc(C(=O)OCC(=O)N2CCCC2)cc1` gave Yeast superoxide 83, MCL1-BIM inh -5, GLD-1 RNA inh 0, Bcl-xL primary -3, MEX-5 binding -4 and LANA-H2B inh 0.
For Cc1ccc(S(=O)(=O)NC(C(=O)OCC(=O)NC2CCS(=O)(=O)C2)C(C)C)cc1 (stereo unspecified) the results were Yeast superoxide 94, MCL1-BIM inh -1, GLD-1 RNA inh 2, Bcl-xL primary 6, MEX-5 binding 0 and LANA-H2B inh -5.
Screening NNC(=O)c1cc(C23CC4CC(CC(C4)C2)C3)nc2ccccc12 returned Yeast superoxide 106, MCL1-BIM inh 1, GLD-1 RNA inh 60*, Bcl-xL primary 1, MEX-5 binding -1, LANA-H2B inh 0 and GLD1 RNA confirm -8.
Screening Cc1ccc(-c2csc(N3CCN(CCCn4c(-c5ccncc5)nc5ccccc54)CC3)n2)cc1 returned Yeast superoxide 97, MCL1-BIM inh 4, GLD-1 RNA inh -3, Bcl-xL primary -2, MEX-5 binding 0 and LANA-H2B inh -3.
For Cc1ccc(C(=O)Nc2cccc(C(=O)N3CCOCC3)c2)cc1Cl the results were Yeast superoxide 89, MCL1-BIM inh 2, GLD-1 RNA inh 2, Bcl-xL primary 3, MEX-5 binding -1 and LANA-H2B inh 2.
For COc1ccc(S(=O)(=O)Nc2ccc3c(c2)C(=O)N([C@H](C)CO)C[C@H](C)[C@@H](CN(C)S(=O)(=O)c2cccs2)O3)cc1 the results were Yeast superoxide 105, GLD-1 RNA inh -2 and LANA-H2B inh 0.
`CC(=O)[C@@H]1[C@@H]2C(=O)N(C3CCCCC3)C(=O)[C@@H]2C2c3ccccc3C=CN21` (stereo partly specified) gave Yeast superoxide 106, MCL1-BIM inh 24, GLD-1 RNA inh 32*, Bcl-xL primary 30, MEX-5 binding -10, LANA-H2B inh 2 and GLD1 RNA confirm 37*.
For C/C(=C\C(=O)c1cccnc1)Nc1ccc(O)cc1 the results were Yeast superoxide 103, MCL1-BIM inh 8, GLD-1 RNA inh 31*, Bcl-xL primary 7, MEX-5 binding -2, LANA-H2B inh -2 and GLD1 RNA confirm -1.
For COc1ccc2nc(N3CCC(O)CC3)c(C#N)cc2c1 the results were Yeast superoxide 98, MCL1-BIM inh 38, GLD-1 RNA inh 37*, Bcl-xL primary 42*, MEX-5 binding -16, LANA-H2B inh 3 and GLD1 RNA confirm 31*.
`CN(C)C(=C(C#N)C#N)N1CCN(c2ccc(Cl)cc2)CC1` gave Yeast superoxide 93, MCL1-BIM inh -2, GLD-1 RNA inh -2, Bcl-xL primary 2, MEX-5 binding -3 and LANA-H2B inh 2.
CC(C)c1ccc(CN(C)C(=O)c2ccc(S(=O)(=O)NCc3ccco3)cc2)cc1 was read as Yeast superoxide 107, MCL1-BIM inh 3, GLD-1 RNA inh -3 and Bcl-xL primary -2.
Screening Cn1c(CC(=O)NNC(=O)c2ccc(F)cc2F)nc2ccccc21 returned Yeast superoxide 120, MCL1-BIM inh 3, GLD-1 RNA inh 7, Bcl-xL primary 3 and LANA-H2B inh -1.
`Cc1ccc(C)c(NC(=S)NCc2ccc3[nH]c4c(c3c2)CCCC4)c1` gave Yeast superoxide 112, MCL1-BIM inh 15, GLD-1 RNA inh 59*, Bcl-xL primary 55*, MEX-5 binding 1, LANA-H2B inh -6 and GLD1 RNA confirm -4.
CC1(C)Cc2c(C#N)c(N)sc(=S)c2CO1 was read as Yeast superoxide 114, MCL1-BIM inh 43*, GLD-1 RNA inh 31*, Bcl-xL primary 40*, MEX-5 binding 1, LANA-H2B inh 0 and GLD1 RNA confirm 12.
`O=C(Nc1ccc2nc(-c3ccco3)c(-c3ccco3)nc2c1)N1CCCCCC1` gave Yeast superoxide 118, MCL1-BIM inh 118*, GLD-1 RNA inh 41*, Bcl-xL primary 105*, MEX-5 binding -11, LANA-H2B inh 13 and GLD1 RNA confirm 27.
`CCOC(=O)C1=CNS(=O)(=O)NC1c1ccccc1` (stereo unspecified) gave Yeast superoxide 99.
Screening COC(=O)CP(=O)(c1ccccc1)c1ccccc1 returned Yeast superoxide 97, MCL1-BIM inh 37, GLD-1 RNA inh 39*, Bcl-xL primary 32*, MEX-5 binding 0, LANA-H2B inh -3 and GLD1 RNA confirm -1.
Cc1cc(C)n2nc(C(=O)OCC(=O)NNC(=O)c3ccccc3)nc2n1 was read as Yeast superoxide 76, MCL1-BIM inh 6, GLD-1 RNA inh 2, Bcl-xL primary 1 and LANA-H2B inh -1.
Screening C[C@]12c3[nH]c4ccc(Cl)cc4c3CCN1C(=O)[C@@H](CC(=O)NCCC1=CCCCC1)C[C@@H]2C(=O)N1CCOCC1 returned Yeast superoxide 114.
For CN(C(=O)Cn1nnc2ccccc2c1=O)C1CCCCC1 the results were Yeast superoxide 92, MCL1-BIM inh -2, GLD-1 RNA inh -7, Bcl-xL primary 1, MEX-5 binding 0 and LANA-H2B inh -4.
`COC(=O)c1ccc(NC(=O)CSc2ccccc2)cc1` gave Yeast superoxide 91, MCL1-BIM inh 32, GLD-1 RNA inh 37*, Bcl-xL primary 38*, MEX-5 binding -1, LANA-H2B inh 4 and GLD1 RNA confirm -6.
`COc1ccc(S(=O)(=O)C(C#N)c2nc3ccccc3nc2N2CCCC(C)C2)cc1` (stereo unspecified) gave Yeast superoxide 92, MCL1-BIM inh 41*, GLD-1 RNA inh 33*, Bcl-xL primary 43*, MEX-5 binding -7, LANA-H2B inh 0 and GLD1 RNA confirm 7.

Assay outcomes as filed in PubChem BioAssay.
